Screening data as filed in PubChem BioAssay.
Compounds with a hit are over-represented: about 2.1% of the library has one in this group of screens.
aSyn rescue: alpha-synuclein toxicity inhibition in yeast; 0.14% of 370,000 active; Potency, µM (titrated, usually from 46.1 µM), usual class: activators; Yeast expressing alpha-synuclein, growth rescue, BacTiter-Glo, 24 h; also: nearly all actives have a fitted effect of over 65% in size
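Rescue of yeast growth: cells expressing toxic alpha-synuclein, induced in galactose at OD600 0.02, incubated with compound 24 h at 30 C. ATP luminescence quantified growth; inhibitors of toxicity appear as activators.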
FUS suppressor: suppressors of FUS proteinopathy in yeast; Potency, µM (highest dose often 76.6 µM), usual class: activators; 0.24% of 390,000 active; AID 1347120; S. cerevisiae FUS-expressing, growth rescue, OD600, 24 h; also: nearly all actives have a fitted effect of over 55% in size
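Yeast FUS proteinopathy model; galactose-induced FUS (2%), starting OD 0.005. Cpds in dilution series, 24hr, 30C, 99% humidity. Abs 600 nm growth. Pos ctrl CP55940 (top 92uM final); neg ctrl DMSO.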
Abeta yeast res: restores growth of yeast expressing A-beta42 peptide | yeast expressing A-beta42, growth rescue, OD600, 48 h; response scale: 0% DMSO, 100% iron-clioquinol control | Potency, µM (top dose mostly 46.1 µM), usual class: activators | 0.063% of 410,000 active; also: nearly all actives have a fitted effect of over 55% in size
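Yeast A-beta toxicity model in growth medium with pinned compounds, 48 h at 30 C; growth read as absorbance at 600 nm. Normalized to FeCl3/clioquinol equimolar mix (positive) and DMSO (negative).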
TDP-43 yeast inh: TDP-43 toxicity inhibition in yeast | AID 652104 | Potency, µM (titrated, usually from 46.1 µM), actives largely listed as activators | TDP-43 expressing yeast growth rescue, BacTiter-Glo, 24 h | 1.8% of 410,000 active; also: nearly all actives have a fitted effect of over 50% in size
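Luminescence from BacTiter-Glo reports growth of TDP-43-expressing yeast after 24 hr at 30 deg C with compound. Cells were raffinose-pregrown to mid-log, then seeded in galactose medium at OD600=0.02.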
Hits are given with their value. Calls follow the shape of the dose curve; as a rule, active = well fitted curve in the direction sought with a large enough effect; inconclusive = small, poorly fitted or top-dose-only effect, or another doubt; inactive = no such curve, though single readings can be large; an effect the other way counts as inactive or inconclusive.

What do the screens show for `COc1ccc(Nc2nc3ccccc3c3nnc(C)n23)cc1Cl`?
FUS suppressor: inactive; Abeta yeast res: inactive; TDP-43 yeast inh: inactive

Results for CC(=O)C(=Cc1cn(-c2ccccc2)nc1-c1ccccc1)C(C)=O ?
aSyn rescue: inactive; FUS suppressor: inactive; Abeta yeast res: inactive; TDP-43 yeast inh: 14.1µM

Results for Cc1ccc(C2CC(c3cccs3)=NN2C(=O)CCl)cc1 (stereo not drawn) ?
aSyn rescue: inactive; FUS suppressor: inactive; Abeta yeast res: inactive; TDP-43 yeast inh: 12.6µM

Results for COc1cc(-n2c(C)nc3cc(C(=O)N4CCCC4)ccc32)cc(OC)c1OC ?
FUS suppressor: inactive

What do the screens show for `CCc1ccc(CNC(=O)C(CC)n2nc(C)c3c(C)n(-c4ccccc4)nc3c2=O)cc1` (stereo not drawn)?
FUS suppressor: inactive; Abeta yeast res: inactive; TDP-43 yeast inh: inactive

How did O=C(Cn1nc2ccccc2n1)N/N=C/c1cc([N+](=O)[O-])ccc1O do in these assays?
aSyn rescue: inactive; FUS suppressor: inactive; Abeta yeast res: inactive; TDP-43 yeast inh: inactive

How did O=C(Oc1ccccc1/C=C\C(=O)c1cc2ccccc2o1)c1ccccc1 do in these assays?
aSyn rescue: inactive; Abeta yeast res: inactive; TDP-43 yeast inh: 22µM

How did O=C1C(=O)c2c(ccc3ccccc23)-c2ccccc21 do in these assays?
aSyn rescue: inactive; FUS suppressor: inactive; Abeta yeast res: inactive; TDP-43 yeast inh: 2µM

What do the screens show for `C=CCn1c(SCC(=O)c2cc(C)n(C(C)COC)c2C)nc2sc(C)c(C)c2c1=O` (stereo not drawn)?
aSyn rescue: inactive; FUS suppressor: inconclusive; Abeta yeast res: inactive; TDP-43 yeast inh: inactive

What do the screens show for `COc1ccc(OCc2nn3c(-c4ccco4)nnc3s2)cc1`?
aSyn rescue: inactive; FUS suppressor: inconclusive; Abeta yeast res: inactive; TDP-43 yeast inh: inconclusive

What do the screens show for `COc1ccccc1CNC(=O)c1ccc2nc(N3CCOCC3)sc2c1`?
aSyn rescue: inactive; FUS suppressor: inactive; Abeta yeast res: inactive; TDP-43 yeast inh: 22µM

What do the screens show for `CC(=O)N1N=C(c2cccc([N+](=O)[O-])c2)OC1(C)c1cccs1` (stereo not drawn)?
aSyn rescue: inactive; FUS suppressor: inactive; Abeta yeast res: inactive; TDP-43 yeast inh: inconclusive

What do the screens show for `NC(=O)N\N=C/C=C/C=C/c1ccc(F)cc1`?
aSyn rescue: inactive; FUS suppressor: inactive; Abeta yeast res: inactive; TDP-43 yeast inh: inactive

How did CN(C)c1ccc(C(=O)Nc2cccc(-c3nc4cccnc4s3)c2)cc1 do in these assays?
FUS suppressor: inactive; Abeta yeast res: inactive; TDP-43 yeast inh: inactive

How did CCc1nnc(NC(=O)c2nc(S(=O)(=O)Cc3cccc(C)c3)ncc2Cl)s1 do in these assays?
aSyn rescue: inactive; FUS suppressor: inactive; Abeta yeast res: inactive; TDP-43 yeast inh: 11µM

What do the screens show for `CC(NC(=O)C1CCN(C(=O)Nc2ccccc2)CC1)c1ccccc1` (stereo not drawn)?
aSyn rescue: inactive; FUS suppressor: inactive; Abeta yeast res: inactive; TDP-43 yeast inh: inactive

Results for Cc1ccccc1-c1cccc([C@@H]2C[C@H]3[C@H](CON3C)CN2Cc2cc(Cl)cc(Cl)c2)c1 ?
aSyn rescue: inactive; FUS suppressor: inactive; Abeta yeast res: inactive; TDP-43 yeast inh: 20µM

How did CCC(NC(=S)NCc1ccc(F)cc1)c1ccccc1 (stereo not drawn) do in these assays?
aSyn rescue: inactive; FUS suppressor: inactive; Abeta yeast res: 11µM; TDP-43 yeast inh: inactive

How did c1coc(-c2nnc3sc(Cc4cccs4)nn23)c1 do in these assays?
aSyn rescue: inactive; FUS suppressor: 10µM; Abeta yeast res: inactive; TDP-43 yeast inh: inactive

What do the screens show for `COC(=O)[C@@]12CCCN1[C@H](c1ccc(-c3ccc(OC)cc3)c(OC)c1)[C@@H]1C(=O)N(C)C(=O)[C@@H]12`?
aSyn rescue: inactive; FUS suppressor: inconclusive; Abeta yeast res: inactive; TDP-43 yeast inh: inconclusive

Results for CC(C)CNc1ncnc2[nH]ncc12 ?
aSyn rescue: inactive; FUS suppressor: inactive; Abeta yeast res: inactive; TDP-43 yeast inh: inactive

How did COc1ccccc1/C=C1/C(=O)N(c2cc(C)cc(C)c2)C(c2cccc([N+](=O)[O-])c2)S1(=O)=O (stereo not drawn) do in these assays?
aSyn rescue: inactive; FUS suppressor: inactive; Abeta yeast res: inactive; TDP-43 yeast inh: 11µM

Results for CCCCN1C(=O)c2[nH]nc(-c3ccccc3O)c2C1c1ccc(OCc2ccccc2)cc1 (stereo not drawn) ?
FUS suppressor: inactive; Abeta yeast res: inactive; TDP-43 yeast inh: inactive

How did CCc1ccc(CNC(=O)Cn2nc(C)n3c(cc4cc(C)ccc43)c2=O)cc1 do in these assays?
FUS suppressor: inactive; Abeta yeast res: inactive; TDP-43 yeast inh: inactive

Results for CC(c1ccccc1)N1C(=O)c2cccnc2C1=O (stereo not drawn) ?
aSyn rescue: inactive; FUS suppressor: inactive; Abeta yeast res: inactive; TDP-43 yeast inh: 2µM

What do the screens show for `CCC(c1nnnn1-c1ccc2c(c1)OCCO2)N1CCN(c2ccc(F)cc2)CC1` (stereo not drawn)?
aSyn rescue: inactive; FUS suppressor: inactive; Abeta yeast res: inactive; TDP-43 yeast inh: inactive

Results for Cc1cccc(CSCc2ccc(C(=O)NCCc3ccccc3)o2)c1 ?
aSyn rescue: inactive; FUS suppressor: inactive; Abeta yeast res: inactive; TDP-43 yeast inh: 35µM

How did Cc1cccc(-n2nnnc2S(C)(=O)=O)c1 do in these assays?
FUS suppressor: inactive; Abeta yeast res: inactive; TDP-43 yeast inh: 18µM

How did COc1ccccc1CCC(=O)NNC(=O)c1ccc(Br)cc1 do in these assays?
aSyn rescue: inactive; FUS suppressor: inactive; Abeta yeast res: inactive; TDP-43 yeast inh: inactive

How did O=C(Nc1cccc(-c2nc3cccnc3s2)c1)c1ccco1 do in these assays?
aSyn rescue: inactive; FUS suppressor: inactive; Abeta yeast res: inactive; TDP-43 yeast inh: 10µM

What do the screens show for `CCN(CCO)c1nc(SC)nc2c1sc1nc(-c3ccco3)c3c(c12)CCC3`?
aSyn rescue: inactive; Abeta yeast res: inactive; TDP-43 yeast inh: 10µM

Results for Fc1ccc(Nc2c3c(nc4nncn24)CCC3)cc1 ?
FUS suppressor: inactive; Abeta yeast res: inactive; TDP-43 yeast inh: inconclusive

What do the screens show for `COc1cccc2c(Cl)c(CC=C(Cl)Cl)c(C)nc12`?
aSyn rescue: inactive; FUS suppressor: inactive; Abeta yeast res: inactive; TDP-43 yeast inh: 11µM

Results for C=CCn1c(SCc2c(F)cccc2Cl)nnc1-c1ccco1 ?
aSyn rescue: inactive; FUS suppressor: inactive; Abeta yeast res: inactive; TDP-43 yeast inh: 13µM

Results for COc1ccc(-c2nc(CNS(=O)(=O)c3ccc(F)cc3)cs2)cc1 ?
FUS suppressor: inactive; Abeta yeast res: inactive; TDP-43 yeast inh: inactive

What do the screens show for `CCOC(=O)c1nnsc1Nc1ccc(C)c(C)c1`?
aSyn rescue: inactive; FUS suppressor: inactive; Abeta yeast res: inactive; TDP-43 yeast inh: 11.2µM

How did CCCOC(=O)c1cccc(Nc2nc(CCC)cc(=O)[nH]2)c1 do in these assays?
FUS suppressor: inconclusive; Abeta yeast res: inactive; TDP-43 yeast inh: 18µM
